Reference: PubChem BioAssay (NCATS)
Records with an inconclusive call do not appear. The source made the active and inactive calls. Calls come from the whole dose curve; as a rule, active = well fitted curve in the direction sought with a large enough effect; inconclusive = small, poorly fitted or top-dose-only effect, or another doubt; inactive = no such curve, though single readings can be large; an effect the other way counts as inactive or inconclusive.

Columns and labels:
[1] = system: CRL-7250; assay: Cytotoxic Profiling of Annotated Libraries Using Quantitative High-Throughput Screening (AID 1296008); conditions: Five cell lines viability, CellTiter-Glo ATP luminescence, 48-72 h; max response: active compounds read low; note: nearly all actives have a fitted effect of over 60% in size; note: potency is the fitted concentration of half-maximal effect; for max response: % is set by controls: 0 for no effect and ±100 for the full control effect
Outline: (§1)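 Cytotoxicity was measured as CellTiter-Glo ATP luminescence, read after 10 min at room temperature. Compound treatment of the cells lasted 48 or 72 hr at 37 degrees Celsius in a qHTS format.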

[2] = system: HEK293; assay: as above; conditions: Five cell lines viability, CellTiter-Glo ATP luminescence, 48-72 h; max response: active compounds read low
Outline: as §1

[3] = system: HaCat; assay: as above; conditions: Five cell lines viability, CellTiter-Glo ATP luminescence, 48-72 h; max response: active compounds read low
Outline: as §1

[4] = system: KB-3-1; assay: as above; conditions: Five cell lines viability, CellTiter-Glo ATP luminescence, 48-72 h; max response: active compounds read low
Outline: as §1

[5] = system: NIH3T3; assay: as above; conditions: Five cell lines viability, CellTiter-Glo ATP luminescence, 48-72 h; max response: active compounds read low
Outline: as §1

[6] = system: HEK293T; assay: qHTS assay to identify novel small-molecules to repurpose for Merkel cell carcinoma treatment (AID 1296009); conditions: MCC and control cell lines, CellTiter-Glo viability, 72 h; at 44.8 µM (top of the series) unless noted; note: nearly all actives have a fitted effect of over 60% in size
Outline: (§2)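 Cell viability, measured as CellTiter-Glo luminescence, was normalized between DMSO and no-cell wells. The cells had been exposed to 8- or 11-point compound dilutions for 72 hr at 37 degree celsius.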

[7] = system: C33A; assay: Primary qHTS to identify gynecologic anti-cancer compounds using libraries of approved drugs and bioactive compounds (AID 1345084); conditions: Gynecologic cancer cell panel viability, ATPlite luminescence, 48 h; series mostly up to 57.5 µM; note: % is set by controls: 0 for no effect and ±100 for the full control effect; nearly all actives have a fitted effect of over 55% in size
Outline: (§3)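 ATP-based viability (ATPlite), 1,000 cells/well, 16 h pre-incubation, 48 h compound at 37 C, 5% CO2, 15 min RT before read.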

[8] = system: CAOV3; assay: as above; conditions: Gynecologic cancer cell panel viability, ATPlite luminescence, 48 h; series mostly up to 57.5 µM
Outline: as §3

[9] = system: CASKI; assay: as above; conditions: Gynecologic cancer cell panel viability, ATPlite luminescence, 48 h; series mostly up to 57.5 µM
Outline: as §3

[10] = system: Es-2; assay: as above; conditions: Gynecologic cancer cell panel viability, ATPlite luminescence, 48 h; series mostly up to 57.5 µM
Outline: as §3

[11] = system: HeLa; assay: as above; conditions: Gynecologic cancer cell panel viability, ATPlite luminescence, 48 h; series mostly up to 57.5 µM
Outline: as §3

[12] = system: Hek293T; assay: as above; conditions: Gynecologic cancer cell panel viability, ATPlite luminescence, 48 h, control line for the selectivity index; series mostly up to 57.5 µM
Outline: as §3

[13] = system: JEG-3; assay: as above; conditions: Gynecologic cancer cell panel viability, ATPlite luminescence, 48 h; series mostly up to 57.5 µM
Outline: as §3

[14] = system: HACAT; assay: qHTS assay to identify novel small-molecules to repurpose for Merkel cell carcinoma treatment (AID 1296009); conditions: MCC and control cell lines, CellTiter-Glo viability, 72 h; at 44.8 µM (top of the series) unless noted; note: nearly all actives have a fitted effect of over 60% in size
Outline: as §2

CC(CCc1ccc(O)cc1)O[C@@H]1O[C@H](CO[C@@H]2OC(CO)[C@H](O)[C@H]2O)[C@@H](O)[C@H](O)[C@H]1O (some centres undefined)
inactive: max response [1] -0.0719% | outcome [2] | max response [3] -7.01% | outcome [4] | max response [5] -1.05% | outcome [6] inactive [at 17.4 µM] | Potency [7] | Potency [8] | outcome [9] | Potency [10] | Potency [11] | Potency [12] | Potency [13]

CC(CNS(=O)(=O)C(C)C)c1ccc(-c2ccc(C#N)cc2)cc1 (centres undefined)
inactive: outcome [3] | max response [4] -27.5% | max response [5] -14.2% | outcome [14] | Potency [8] | Potency [11]
active: Potency [1] 5.8 µM | Potency [2] 7.31 µM

CC1=C2CC(=O)C(C)CC/C=C(\C)CC2OC1=O (centres undefined)
inactive: outcome [1] | max response [2] -1.49% | outcome [3] | max response [4] 1.48% | max response [5] 2.98% | outcome [14] | Potency [8] | outcome [9] | Potency [10] | Potency [11] | Potency [12] | Potency [13]

CC1=CCC(O)C2(C)CCC3C(C)C(=O)OC3C12 (centres undefined)
inactive: max response [1] -3.96% | max response [2] -18.2% | outcome [3] | max response [4] -6.48% | max response [5] -0.383% | outcome [14] | Potency [8] | outcome [9] | Potency [10] | Potency [11] | Potency [12] | Potency [13]

C/C=C/C=C/C=C/C(=O)O[C@@H]1[C@@H](OC)C2=C(C(=O)N(C(CCC(=O)O)C(=O)O)C2)[C@@]2(C)CCCC(C)(C)[C@H]12 (some centres undefined)
inactive: max response [1] -4.83% | outcome [2] | max response [3] -8.01% | max response [4] 0.124% | max response [5] -12.6% | outcome [6] inactive [at 17.4 µM] | Potency [7] | Potency [8] | outcome [9] | Potency [10] | Potency [11] | Potency [12] | Potency [13]

COc1c(O[C@@H]2O[C@H](CO)[C@@H](O)[C@H](O)[C@H]2O)c(CCC(=O)O)cc2ccoc12
inactive: max response [1] -9.14% | max response [2] -0.3% | outcome [3] | max response [4] 2.96% | max response [5] 0.4% | outcome [14] | Potency [8] | outcome [9] | Potency [10] | Potency [11] | Potency [12]

COC(=O)CCC1(C)C(C(C)(C)O)C(O)CC2(C)Oc3c(C)c4c(c(OC)c3CC21)C(=O)OC4 (centres undefined)
inactive: max response [1] -9.47% | outcome [2] | max response [3] -0.542% | max response [4] 5% | max response [5] -1.25% | outcome [6] inactive [at 17.4 µM] | Potency [7] | Potency [8] | outcome [9] | Potency [10] | Potency [11] | Potency [12] | Potency [13]

C[C@@H]1C(=O)O[C@H](C)[C@H]1C[C@@H](O)[C@](C)(O)[C@H]1CC[C@@]2(O)C3=CC(=O)[C@@H]4C[C@@H](O)[C@@H](O)C[C@]4(C)C3CC[C@]12C (some centres undefined)
inactive: max response [1] -1.86% | outcome [2] | max response [3] -25% | max response [4] 8.3% | max response [5] 1.28% | outcome [6] inactive [at 17.4 µM] | Potency [7] | Potency [8] | outcome [9] | Potency [10] | Potency [11] | Potency [12] | Potency [13]

CC1=C2CC3C(CCC3(C)O)C(C)(O)CC2OC1=O (centres undefined)
inactive: max response [1] -2.15% | outcome [2] | max response [3] 3.12% | max response [4] 6.46% | max response [5] -16.4% | outcome [6] | Potency [7] | Potency [8] | outcome [9] | Potency [10] | Potency [11] | Potency [12] | Potency [13]

COC(=O)C1=CO[C@@H](O[C@@H]2O[C@H](CO)[C@@H](O)[C@H](O)[C@H]2O)[C@@H]2C(CO)=CC[C@H]12
inactive: max response [1] 3.17% | max response [2] -17.4% | outcome [3] | outcome [4] | max response [5] -0.343% | outcome [14] | Potency [7] | outcome [9] | Potency [10] | Potency [11] | Potency [12] | Potency [13]

C[C@@H]1CC[C@]2(C(=O)O)CC[C@]3(C)C(=CCC4[C@@]5(C)C[C@@H](O)[C@@H](O)C(C)(C)C5CC[C@]43C)C2[C@]1(C)O (some centres undefined)
inactive: max response [1] -1.23% | outcome [2] | max response [3] -10.3% | max response [4] 9.05% | max response [5] -8.5% | outcome [6] inactive [at 17.4 µM] | Potency [7] | Potency [8] | outcome [9] | Potency [10] | Potency [11] | Potency [12] | Potency [13]

C=CC(C)(CC/C=C(\C)C(=O)OC)OC1OC(COC(=O)CC(C)(O)CC(=O)O)C(O)C(O)C1O (centres undefined)
inactive: max response [1] -11.6% | outcome [2] | max response [3] 3.32% | max response [4] 1.2% | max response [5] -0.702% | outcome [6] inactive [at 17.4 µM] | Potency [7] | Potency [8] | outcome [9] | Potency [10] | Potency [11] | Potency [12] | Potency [13]

C/C=C(/C)C(=O)OC1C2OC2C2(CO2)C2C3OC(=O)C(C)C3CCC12C (centres undefined)
inactive: max response [1] -1.71% | outcome [2] | max response [3] 3.73% | max response [4] 9.88% | max response [5] -1.74% | outcome [6] | Potency [7] | Potency [8] | outcome [9] | Potency [10] | Potency [11] | Potency [12] | Potency [13]
